Screens from PubChem BioAssay.
TRPV1 agonist: activates the human vanilloid receptor TRPV1; Q8NER1; TRPV1-expressing cells, Fluo-8 calcium influx, agonist mode; activation, % at 8.33 µM; hit rate 0.19% among 320,000; AID 540275; in the data active = activation above about 80%; inconclusive = between about 30% and that limit; also: 0% is about no effect
Target sequence (Q8NER1 whole entry, looked up): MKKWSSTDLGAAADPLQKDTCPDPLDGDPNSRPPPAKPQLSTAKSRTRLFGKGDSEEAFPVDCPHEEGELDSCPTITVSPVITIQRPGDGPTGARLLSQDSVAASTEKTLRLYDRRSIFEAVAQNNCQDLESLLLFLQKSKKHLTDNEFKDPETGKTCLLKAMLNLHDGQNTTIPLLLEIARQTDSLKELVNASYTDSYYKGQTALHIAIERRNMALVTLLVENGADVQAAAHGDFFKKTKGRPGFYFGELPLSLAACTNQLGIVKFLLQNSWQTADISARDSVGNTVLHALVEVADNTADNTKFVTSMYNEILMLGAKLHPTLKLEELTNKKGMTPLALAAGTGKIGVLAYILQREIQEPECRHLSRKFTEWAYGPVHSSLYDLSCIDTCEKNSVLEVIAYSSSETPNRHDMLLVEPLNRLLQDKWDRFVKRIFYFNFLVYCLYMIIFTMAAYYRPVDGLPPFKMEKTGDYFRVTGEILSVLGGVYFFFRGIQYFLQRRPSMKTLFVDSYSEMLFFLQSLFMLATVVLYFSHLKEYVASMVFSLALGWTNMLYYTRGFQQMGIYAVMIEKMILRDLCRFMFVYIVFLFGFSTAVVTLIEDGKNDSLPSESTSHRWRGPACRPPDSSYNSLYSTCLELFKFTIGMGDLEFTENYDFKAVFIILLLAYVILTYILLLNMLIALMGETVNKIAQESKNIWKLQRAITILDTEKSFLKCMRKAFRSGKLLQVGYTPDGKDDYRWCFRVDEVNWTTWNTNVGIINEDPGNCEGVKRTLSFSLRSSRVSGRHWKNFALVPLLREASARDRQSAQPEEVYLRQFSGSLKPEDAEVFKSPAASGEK
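Fluo-8 calcium influx in TRPV1-expressing cells, kinetic read (ex 480/em 520 nm). Compound added and read 3 min for agonist activity, followed by capsaicin at EC20 final and 2 min further read for enhancement.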
D1 antag: human D1 dopamine receptor antagonism; HEK293 TREx D1 cells, calcium flux, dopamine EC80; stronger effect = lower value; P21728; activity change, negative = inhibition, % at 10 µM; hit rate 3.2% among 360,000; AID 504652; in the data active = activity change below about -30%; also: % is scaled to controls: 0 for no effect and ±100 for the full control effect
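HEK293 T-REx cells expressing inducible, force-coupled D1 receptor; no-wash Ca dye, 30–90 min RT. Cmpd → 180 s read at 1 Hz → EC80 DA → 180 s read.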
TRPV1 PAM: enhances activation of the human vanilloid receptor TRPV1; Q8NER1; TRPV1-expressing cells, Fluo-8 calcium influx, capsaicin EC20 potentiation; potentiation, % at 8.33 µM; hit rate 0.02% among 320,000; in the data active = potentiation above about 80%; inconclusive = between about 30% and that limit; also: 0% is about no effect
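Fluo-8 calcium influx in TRPV1-expressing cells, kinetic read (ex 480/em 520 nm). Compound added and read 3 min for agonist activity, followed by capsaicin at EC20 final and 2 min further read for enhancement.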
D1 potentiator: human D1 dopamine receptor positive modulation; HEK293 TREx D1 cells, calcium flux, dopamine EC20 potentiation; potentiation, % at 10 µM; hit rate 0.036% among 360,000; AID 504651; in the data active = potentiation above about 30%; also: 0% is about no effect
D1 agonist: activates the human D1 dopamine receptor; hit rate 1% among 360,000; activation, % at 2 µM; HEK293 T-REx D1 cells, calcium flux, agonist mode; P21728; in the data active = activation above about 30%; also: 0% is about no effect
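Tetracycline-induced HEK293 TREx D1 cells, force-coupled to calcium signalling, were dye-loaded with a no-wash calcium kit. Compound was pin-added after a 10 s baseline. Fluorescence was read kinetically at 1 cycle/s for 180 s, with calcium rises flagged as agonism.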
* = called active by the depositor; i = inactive; ? = inconclusive; nt = not tested or not shown. This is a sample that favours compounds with a hit; in the whole collection about 4.2% have one here.

SMILES	TRPV1 agonist	D1 antag	TRPV1 PAM	D1 potentiator	D1 agonist
CCCCn1c(=N)n(CCOc2ccc(C)cc2)c2ccccc21	3.0	32.2	-4.2	-2.6	50.4*
Cc1ccc(Sc2ccc(N3CCCC(C(=O)Nc4ccc(Br)cc4)C3)nn2)cc1 (stereo unspecified)	nt	-10.1	nt	1.3	2.2
CC1CN(Cc2cc(=O)n3ccsc3n2)CC(C)O1 (stereo unspecified)	2.1	-49.4*	-1.2	0.7	1.3
Cc1ccc(C)c(N2CCN(C(=O)Cn3c(-c4cccs4)cc4ccccc43)CC2)c1	nt	11.7	nt	4.8	-0.5
CCOC(=O)c1cccc(NC(=O)CCc2nc(-c3ccc(C)cc3)no2)c1	0.9	-21.7	-26.7	3.9	31.4*
CN(CC(=O)Nc1cccc(F)c1)C(=O)c1ccc(-n2cncn2)c([N+](=O)[O-])c1	1.2	-39.6*	11.9	-5.7	-1.2
COc1ccc(-n2cc(C(=O)NCCc3cc(OC)ccc3OC)c3ccccc3c2=O)cc1	nt	0.6	nt	-2.2	-2.2
COc1cccc(OCc2cc(C(=O)N(C)C3CCOCC3)no2)c1	21.8	-55.7*	-5.2	-10.4	6.1
O=C(Nc1cccc(F)c1)NC1CC2CCCC(C1)N2C1CC1 (stereo unspecified)	-0.6	-34.3*	?	-10.4	2.7
O=[N+]([O-])c1ccc2nc(-c3ccc(Cl)cc3)[nH]c2c1	?	-49.0*	-18.0	-3.6	26.6
CN1CCN(S(=O)(=O)c2cccc(S(=O)(=O)c3ccc(Cl)c(Cl)c3)c2)CC1	7.9	-53.0*	-5.8	-4.8	6.6
CCc1ccc2oc(C(=O)NCCc3ccc(OC)c(OC)c3)cc(=O)c2c1	nt	-12.6	nt	-1.4	9.6
COC(=O)c1c(-c2ccc(OC)c(OC)c2)csc1N	0.8	-33.6*	-9.6	-6.6	0.7
Cc1ccc(C(=O)OCc2nnc(-c3ccccc3)o2)o1	11.9	-5.9	0.4	-2.5	23.5
O=c1ccc2cc3ccoc3cc2o1	3.6	1.1	-2.4	-4.4	2.5
O=C(COC(=O)CCC(=O)c1ccc(F)cc1)NCc1ccco1	0.5	-31.6*	5.7	-8.4	-0.3
Cc1nn(Cc2ccccc2)c2sc(C(=O)N3CCN(Cc4ccc5c(c4)OCO5)CC3)cc12	24.0	-31.0*	-5.1	-12.9	1.6
CCOC(=O)/C=c1\s/c(=C\c2ccccc2C)c(=O)n1CC(=O)NCc1ccc2c(c1)OCO2	7.1	-57.0*	6.5	-9.9	4.8
Cc1cc(C(=O)CN2C(=O)NC(c3ccccc3)(c3ccccc3)C2=O)c(C)n1Cc1ccco1	0.5	-4.2	2.7	-3.0	22.7
CN(C)c1ccc(-c2nc(-c3ccco3)no2)cc1[N+](=O)[O-]	nt	-8.2	nt	-2.1	5.8
Fc1ccccc1Cn1c(-c2ccccc2)nc2ccccc21	nt	-8.8	nt	0.8	14.7
CCc1ccc(NC(=O)NNC(=O)CCc2ccccc2)cc1	3.3	-60.6*	-1.9	-4.8	1.5
Cc1ccc(/C=C/C(=O)N2CCN(c3ccc(F)cc3)CC2)o1	21.3	-12.1	-28.4	4.0	1.7
CCCCCCC(=O)Nc1ccc(C(=O)N/N=C/c2cccnc2)cc1	85.7*	-23.2	13.4	-14.1	0.4
O=S(=O)(NCc1cccc(Br)c1)c1ccc(-c2cc(C(F)(F)F)on2)s1	nt	-11.3	nt	-1.6	21.0
SMILES	TRPV1 agonist	D1 antag	TRPV1 PAM	D1 potentiator	D1 agonist
Cc1nc(-c2ccccc2)sc1CCNC(=O)C(=O)Nc1ccc2c(c1)OCCO2	nt	-45.4*	nt	0.5	6.9
COc1ccc([C@]23Cc4cc(C#N)ccc4[C@H](O2)c2c(cc(C)n(Cc4ccccc4)c2=O)O3)cc1	i	-9.5	i	-1.1	0.1
COc1ccc(C)cc1NC(=O)c1nnn(-c2c(C)cccc2C)c1C	nt	6.0	nt	-2.5	-0.8
CN(C(=O)CSc1cn(CC(=O)N2CCCC2)c2ccccc12)c1ccccc1	nt	-1.4	nt	-0.3	0.7
O=C(c1ccc(F)cc1)C1CCN(C(=O)Nc2ccc(F)cc2)CC1	?	-30.2*	-11.9	-9.8	5.7
O=P(O)(O)CP(=O)(O)O	-4.2	-13.2	10.7	-0.8	2.2
O=C(NC(N1CCOCC1)C(Cl)(Cl)Cl)c1ccco1 (stereo unspecified)	0.2	2.4	-8.1	-3.8	13.6
O=C(NC1CCN(C(=S)NCCc2ccccc2)CC1)C1CCCCC1	-1.1	-34.0*	-12.5	-9.9	6.7
O=C(CN1CCCN(Cc2ccc(F)cc2Cl)C1=O)NC1CCCCCCC1	19.1	-4.8	-16.9	-12.8	2.7
Cc1nnc(N2CCC(C(=O)NCCc3ccccc3Cl)CC2)c2nn(-c3ccccc3)c(C)c12	nt	17.4	nt	-3.4	0.1
CCOC(=O)C1CCCN(c2nc3ccccc3nc2C(C#N)C(=O)NCc2ccccc2)C1 (stereo unspecified)	9.5	-2.6	0.0	-8.6	32.6*
Cc1ccccc1C(=O)NCCc1sc(-c2ccc(Cl)cc2)nc1C	nt	-37.6*	nt	-3.4	2.3
O=S(=O)(c1ccc(NC(=S)N/N=C/c2ccc(N3CCOCC3)cc2)cc1)N1CCOCC1	2.7	-44.2*	-3.5	-7.2	2.0
O=C1CN(C(=O)COC(=O)c2cccc(S(=O)(=O)NCc3ccccc3)c2)c2ccccc2N1	-0.5	1.3	-2.6	-2.6	10.0
Cc1cc(SCC(=O)OCC(=O)N2CCN(C(=O)c3ccco3)CC2)c(C)cc1Br	3.0	-18.4	21.9	-5.6	44.5*
CCOc1ccc2nc(N3CCC(C(=O)Nc4ccccc4CC)CC3)sc2c1	nt	12.7	nt	-5.7	0.7
CCCOc1cccc(C2c3c(oc4cc(C)c(C)cc4c3=O)C(=O)N2CCCN2CCOCC2)c1 (stereo unspecified)	nt	-10.3	nt	-3.7	1.4
Cc1ccc(-c2noc(CCC(=O)NC3CCN(Cc4ccccc4)CC3)n2)cc1	-2.3	-20.0	19.2	-2.8	27.8
O=C1C(Cl)=C(Nc2ccc3cn[nH]c3c2)C(=O)c2ccccc21	19.0	-74.5*	-28.6	-9.3	10.4
Clc1ccc(OCCOCCN2CCCCC2)c(Br)c1	10.3	-45.1*	-0.9	-11.2	19.8
O=C(c1ccc(COc2ccccc2Br)cc1)N1CCCCCC1	?	-36.7*	16.7	-10.4	18.3
O=C(c1ccc2c(c1)CCN2S(=O)(=O)c1ccc(Cl)cc1)N1CCN(c2ccccc2F)CC1	nt	2.1	nt	3.6	2.4
Cc1ccc(CNC(=O)c2c(O)nc3ccccn3c2=O)cc1	nt	5.1	nt	-2.0	2.5
COC(=O)c1ccc(NC(=O)Cc2ccc(F)cc2)cc1	9.3	-30.4*	2.6	-3.5	-0.1
Cc1ccccc1OCC(=O)NNC(=O)Nc1ccc(Cl)cc1	2.8	5.9	?	4.5	0.3
CCOC(=O)N1CCN(Cc2nc(-c3cccc(C)c3)no2)CC1	16.7	-31.3*	-15.7	-1.2	10.1
